The full list was thinned out, with hits kept by preference.
nsP2pro primary: blocks chikungunya virus nsP2 protease peptide cleavage; Q8JUX6; FRET peptide cleavage, nsP2pro, fluorescence 1 h; Potency, µM (top dose mostly 24.9 µM), inactives show at the top dose activity change, negative = inhibition, most hits filed as inhibitors; 31,000 tested, 1.1% active; also: nearly all actives have a fitted effect of over 60% in size
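FRET cleavage of 2.5 uM peptide 2 by 150 nM CHIKV protease domain at pH 8.0 (Tris, Tween 20). Compounds at 7 concentrations (up to 25 uM) preincubated 15 min. Fluorescence read after 1 h at room temperature.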
nsP2 cell sec: inhibits CHIKV nsP2 protease in cells. shares compounds with nsP2pro primary. cell-based CHIKV nsP2 protease reporter assay. Potency, µM (doses to about 51.1 µM), inactives show at the highest dose activity change, negative = inhibition, usual class: inhibitors. 450 tested, 10% active; also: nearly all actives have a fitted effect of over 70% in size
NSP2 full ctr: selectivity test for CHIKV nsP2 protease inhibitors: full-length NSP2. shares compounds with nsP2pro primary. Full-length CHIKV NSP2 protease enzymatic counterscreen. Potency, µM (titrated, usually from 50.7 µM), without a hit: at the highest dose activity change, negative = inhibition, most hits filed as inhibitors. 410 tested, 39% active. AID 1964101; also: nearly all actives have a fitted effect of over 65% in size
Furin counterscr: human furin inhibition, counterscreen for nsP2pro inhibitors; Potency, µM (doses to about 50.6 µM), for inactives: at the top dose activity change, negative = inhibition, hits mostly inhibitors; 410 tested, 6% active; Recombinant human furin enzymatic counterscreen, fluorogenic substrate; shares compounds with nsP2pro primary
NS23 peptide cs: nsP2pro inhibition on native NS2/3 peptide substrate. shares compounds with nsP2pro primary. Purified CHIKV nsP2 protease, endogenous NS2/3 peptide cleavage. Potency, µM (highest dose often 51 µM), inactives show at the top dose activity change, negative = inhibition, most hits filed as inhibitors. 410 tested, 34% active. AID 1964103; also: nearly all actives have a fitted effect of over 55% in size
Papain counter: inhibits papain in a CHIKV nsP2 protease selectivity counterscreen | AID 1964104 | shares compounds with nsP2pro primary | Potency, µM (top dose mostly 51 µM), for the others: top-dose activity change, negative = inhibition, actives largely listed as inhibitors | purified papain protease activity, enzymatic inhibition | 410 tested, 5% active
Target sequence (P00784 whole entry, looked up): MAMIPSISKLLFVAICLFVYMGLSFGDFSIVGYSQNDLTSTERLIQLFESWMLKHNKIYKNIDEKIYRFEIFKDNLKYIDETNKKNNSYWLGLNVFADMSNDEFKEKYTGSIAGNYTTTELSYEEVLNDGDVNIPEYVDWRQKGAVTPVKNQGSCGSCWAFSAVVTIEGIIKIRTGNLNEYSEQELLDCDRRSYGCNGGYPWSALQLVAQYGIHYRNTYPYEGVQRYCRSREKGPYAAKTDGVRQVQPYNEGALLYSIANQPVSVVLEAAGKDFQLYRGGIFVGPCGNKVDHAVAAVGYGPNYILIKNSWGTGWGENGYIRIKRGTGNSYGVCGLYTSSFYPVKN
nsP2pro confirm: CHIKV nsP2 protease inhibition, confirmatory qHTS. CHIKV nsP2 protease enzymatic activity, qHTS. 410 tested, 43% active. shares compounds with nsP2pro primary. Potency, µM (series often up to 25.5 µM), inactives show at the highest dose activity change, negative = inhibition, hits mostly inhibitors; also: nearly all actives have a fitted effect of over 75% in size
HCV NS3 4A cs: inhibits HCV NS3/4A protease in an nsP2pro selectivity counterscreen. shares compounds with nsP2pro primary. HCV NS3/4A protease biochemical counterscreen. Potency, µM (top dose mostly 50.9 µM), most hits filed as inhibitors. 410 tested, 20% active; also: nearly all actives have a fitted effect of over 55% in size
The depositor's hits bear a star; i = inactive; ? = inconclusive; . = no result shown; ! = repeats disagree; [ ] = another dose, or the depositor's remark. Calls follow the shape of the full dose curve. % is scaled to controls: 0 for no effect and ±100 for the full control effect; potency is read from the fitted curve at half-maximal effect.

SMILES | nsP2pro primary | nsP2 cell sec | NSP2 full ctr | Furin counterscr | NS23 peptide cs | Papain counter | nsP2pro confirm | HCV NS3 4A cs
Cn1cc(-c2ccc3c(n2)CN(Cc2ccc(F)cc2)C(=O)CO3)cn1 | -4.5%[39.2 µM] | . | . | . | . | . | . | .
OCCN1CCN(C(c2ccc(Cl)cc2Cl)c2sc3nc(-c4ccco4)nn3c2O)CC1 (stereo not given) | -0.2% | . | . | . | . | . | . | .
Cc1ccc(-c2cc3n(n2)CCCN(C(=O)CCc2cc(Cl)no2)C3)o1 | 8.91µM* | 15.1% | -16.7% | 1.0% | ? | -4.5% | ? | i
Cc1ccsc1CN(C)c1ncnc2ccc(-c3ccc(CO)o3)cc12 | 10µM* | 25.9µM* | ? | -8.7% | ? | -8.3% | 2.8% | 23.1µM*
Cc1cc(N[S+](=O)([O-])c2cc3c(cc2F)NC(=O)CC3)ccc1Br | -5.9% | . | . | . | . | . | . | .
COc1cc2c(cc1OC)-c1cc3ccc(OC)c(OC)c3c[n+]1CC2 | . | 2.8% | ? | -23.1% | ? | ? | ? | i
C1Cc2[nH]nc(-c3nn[nH]n3)c2C1 | 8.81µM* | -7.0% | 9.19µM* | ? | ? | -29.1% | 6.34µM* | i
Nc1nc2c(s1)C(c1ccccc1Cl)CC(=O)N2 (stereo not given) | 10µM*! | -40.1% | 1.63µM* | -5.0% | 3.66µM* | 9.0% | 4µM* | i
CC(=O)NCCC(=O)N1CCC2(CC1)CC(NC(C)=O)c1ccccc12 (stereo not given) | -13.4% | . | . | . | . | . | . | .
CN(C)CCCCCCNC(=O)c1cccc(-c2cc(O)c3ncccc3c2)c1 | i | . | . | . | . | . | . | .
CCCc1nnc([C@H]2CCN(C(=O)c3ccccc3)C2)o1 | 2.5%[39.2 µM] | . | . | . | . | . | . | .
Cc1nn(C)c(C)c1CCC(=O)NCCc1ncc(C)n1Cc1ccc(F)cc1 | i | . | . | . | . | . | . | .
CCn1cc(-c2ccncc2)cc1C(=O)NCc1ccc(OC(C)C)cc1 | i | . | . | . | . | . | . | .
COc1cc(C)c2c(c1C)C[C@H](C(C)C(=O)NCc1ccco1)CC2 (stereo not given in full) | 7.94µM* | -13.6% | . | . | . | . | . | .
Cc1ccsc1CN(C)c1ncnc2ccc(-c3ccoc3)cc12 | -22.1% | . | . | . | . | . | . | .
Fc1ccc(OC2CN(CC3CCCCC3)C2)c(F)c1 | i | . | . | . | . | . | . | .
CCCCC1C(=O)N(c2ccccc2)N(c2ccc(O)cc2)C1=O (stereo not given) | 8.81µM* | ? | 20.6µM* | -12.9% | 6.51µM* | -12.4% | 7.98µM* | i
COc1ccc(-c2cc([C@H]3CN4CC[C@H]3C[C@@H]4CNC(=O)NC3CCCCC3)n(C)n2)cc1 | 11.8% | . | . | . | . | . | . | .
CC(=O)N1CCN(c2ccc(C(=O)N3CCN(Cc4ccccc4)CC3)nn2)C(=O)C1 | 3.55µM* | 20.0% | 7.3µM* | -13.1% | 14.6µM* | -3.6% | 7.98µM* | 5.17µM*
O=C(c1ccco1)N1CCN(C(=O)c2cnn(-c3cccc(F)c3)c2C2CCNCC2)CC1 | -39.6% | . | . | . | . | . | . | .
COc1ccc(NC(=O)c2ccc3nc(CCc4ccccc4)oc3c2)cc1 | 14.5% | . | . | . | . | . | . | .
Cc1cccc(N2CCN(C(=O)C3c4ccccc4CC(=O)N3C)CC2)c1C (stereo not given) | -10.3% | . | . | . | . | . | . | .
CC(C)CC(=O)N1[C@@H](c2ccco2)[C@@H](C(=O)O)C[C@]12CCCCNC2=O | ? | 4.3% | . | . | . | . | . | .
Cc1ccc(-n2nc(C)c([C@@H]3C=C[C@@H](NC(=O)NC(C)C)C3)c2C)cc1Cl | -5.0%[39.2 µM] | . | . | . | . | . | . | .
CC(C)=CCC[C@](C)(O)[C@H]1CC[C@@]2(C)[C@H]1[C@@H](O)CC1[C@@]3(C)CC[C@@H](O[C@@H]4O[C@H](CO)[C@@H](O)[C@H](O)[C@H]4O)C(C)(C)C3CC[C@]12C (stereo not given in full) | 18.1% | . | . | . | . | . | . | .
SMILES | nsP2pro primary | nsP2 cell sec | NSP2 full ctr | Furin counterscr | NS23 peptide cs | Papain counter | nsP2pro confirm | HCV NS3 4A cs
c1cncc(-c2ccc3ncnc(NCc4cccs4)c3c2)c1 | i | . | . | . | . | . | . | .
C1=C(c2cnc[nH]2)c2ccsc2CC1 | ? | 4.5% | 85.0% | ? | -12.4% | -1.4% | 40.1% | i
COc1ccc(C(=O)N2CCC(C(=O)Nc3ccc(Cl)cc3)CC2)cc1 | -16.0% | . | . | . | . | . | . | .
O=C(Nc1nc(-c2ccccc2)cs1)c1ccncc1NS(=O)(=O)c1ccc(F)cc1Cl | i | . | . | . | . | . | . | .
CN(C)C/C=C/C(=O)Nc1cc2c(Nc3ccc(F)c(Cl)c3)ncnc2cc1O[C@H]1CCOC1 | 298.0% | . | . | . | . | . | . | .
CC1=C(C(=O)Nc2ccccc2)C(c2cc(C)ccc2C)N2C(CC(=O)NC(C)C)=CSC2=N1 (stereo not given) | -17.3% | . | . | . | . | . | . | .
COc1ccc(CN2C3CC2CN(c2ccc(-c4cc(OCC(C)(C)O)cn5ncc(C#N)c45)cn2)C3)cn1 | -12.6% | . | . | . | . | . | . | .
CS(=O)(=O)c1ncc(N(Cc2ccccc2)Cc2ccco2)c(C(=O)Nc2cccc(C(F)(F)F)c2)n1 | -4.8% | . | . | . | . | . | . | .
CCN(Cc1cccc2nonc12)CC1CCCN(CCc2cccc(OC)c2)C1 (stereo not given) | i | . | . | . | . | . | . | .
COc1ccc(C(=O)n2nc(-c3ccc(Cl)cc3)nc2NCc2ccco2)cc1 | -14.2% | . | . | . | . | . | . | .
Cc1nc([C@](C)(O)CO)sc1-c1cnc(N)c(O[C@H](C)c2cc(F)ccc2-n2nccn2)c1 | 7.85µM* | -21.4% | -14.8% | 3.2% | -22.9% | 22.4% | -11.6% | i
COc1cc(NS(=O)(=O)c2ccc(C)cc2)c(C(=O)Nc2nc(-c3ccccc3)cs2)cc1OC | i | . | . | . | . | . | . | .
O=C(O)[C@H]1C2CCC(CC2)[C@@H]1Nc1nc(-c2c[nH]c3ncc(F)cc23)ncc1F | ? | -10.9% | -36.2% | -11.1% | i | ? | ? | i
Nc1cccc2c1CN([C@H]1CCC(=O)NC1=O)C2=O | -11.5% | . | . | . | . | . | . | .
CCc1ccc(-n2c(CCC(=O)O)ccc2-c2cccs2)cc1 | -18.1% | . | . | . | . | . | . | .
